Results filed as inconclusive are left out. Activity calls are given as the source filed them. Unless noted, the call rests on the fitted dose curve; in most records, active means well fitted curve in the direction sought with a large enough effect in the repeat runs; inconclusive means weak or mixed curves; inactive means no such curve, though single readings can be large; an effect the other way counts as inactive or inconclusive.
Tests used:
[1] = qHTS assay to identify small molecule agonists of the hypoxia (HIF-1) signaling pathway - cell viability counter screen (AID 1224844; calls by dose curve; further: nearly all actives have a fitted effect of over 50% in size)
In short: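 Cytotoxicity measured by CellTiter-Glo ATP luminescence in the wells also read for beta-lactamase signal. Cells were HRE-bla ME-180 (2,000/well, 0.5% dialyzed FBS), exposed to compounds for 17 h at 37C.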

[2] = qHTS assay to identify small molecule agonists of H2AX (AID 1224845; active means well fitted activation curve with a large enough effect in the signal ratio in the repeat runs, not every such curve was filed as active; the % refers to the signal ratio)
In short: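 Wild-type CHO-K1 cells plated overnight, then exposed 3 hr at 37C to compounds at 15 concentrations (0.76% DMSO). Lysed, then HTRF anti-pH2AX(S139)-cryptate/anti-H2AX-d2 detection after 24 hr at room temperature; emissions 665 and 620 nm.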

[3] = qHTS assay to identify small molecule agonists of the hypoxia (HIF-1) signaling pathway (AID 1224846; active means well fitted activation curve with a large enough effect in the signal ratio in the repeat runs, not every such curve was filed as active; the % refers to the signal ratio)
In short: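 Compounds added to ME-180 cells carrying hypoxia-response-element beta-lactamase reporter (0.5% dialyzed FBS, 5 h preplating), 17 h at 37C; agonist activity detected by CCF4-AM B/G FRET read-out.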

[4] = qHTS assay to identify small molecule agonists of H2AX - cell viability counter screen (AID 1224847; calls by dose curve; further: top concentration of the series differs between compounds; nearly all actives have a fitted effect of over 30% in size)
In short: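 Cytotoxicity counter screen in wild-type CHO-K1 cells: a 3 hr compound treatment at 37C across 15 concentrations, followed by CellTiter-Glo luminescence to gauge viable cells.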

[5] = qHTS assay to identify small molecule antagonists of the estrogen related receptor (ERR) signaling pathway from Tox21 library (AID 1224848); further: nearly all actives have a fitted effect of over 50% in size
In short: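 Tox21 10K compounds in DMSO tested for ERR pathway antagonism in NTP's ERR cell line; 18 h, 37 C exposure; ONE-Glo luminescence.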

[6] = qHTS assay to identify small molecule agonists of the estrogen related receptor (ERR) signaling pathway from Tox21 library (AID 1224849; calls by dose curve; further: nearly all actives have a fitted effect of over 15% in size); conditions: ERR reporter cell line, ONE-Glo luciferase, 18 h; at 92.4 µM (top of the series) unless noted
In short: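 Luminescent agonist read-out (One-Glo, 30-minute room-temperature incubation) following 18-hour compound treatment at 37 C of the ERR cell line, which had been plated 6 hours before dosing.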

[7] = qHTS RealTime-Glo MT Cell Viability Assay in HepG2 cells - 24 hour (AID 1224867); further: nearly all actives have a fitted effect of over 50% in size
In short: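 Tox21 10K library screened in qHTS format on HepG2 cells carrying RealTime-Glo reagents. Compounds were added after a 5 h preincubation, and the luminescent signal from continuous culture was measured repeatedly during 40 h treatment.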

[8] = A CellTox Green Cytotoxicity Assay to monitor cytotoxicity in HEK293 cells - 0 hour (AID 1224869); further: nearly all actives have a fitted effect of over 50% in size
In short: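 Fluorescence from a DNA-binding dye excluded by viable cells was measured repeatedly in the same HEK293 wells (600 cells/well) during continuous compound exposure at 37 C. Each assay gives one read point: 0, 8, 16, 24, 32 or 40 h.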

[9] = qHTS RealTime-Glo MT Cell Viability Assay in HepG2 cells - 40 hour (AID 1224870); further: nearly all actives have a fitted effect of over 50% in size
In short: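 HepG2 cells mixed with RealTime-Glo MT reagents (NanoLuc plus cell-permeant prosubstrate) were seeded at 600 cells/well, incubated 5 h at 37 C/5% CO2, then pinned with compounds in DMSO; nonlytic luminescence tracked viability during 40 h treatment.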

[10] = qHTS RealTime-Glo MT Cell Viability Assay in HEK293 cells - 32 hour (AID 1224868); further: nearly all actives have a fitted effect of over 50% in size; further: potency means the concentration at half of the fitted maximal effect
In short: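 Luminescence generated by NanoLuc from substrate produced by living HEK293 cells served as the viability signal. Each value reflects the reading at its stated time point during continuous 40 h compound exposure at 37 C.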
On the % scale 0 is the no-effect control and ±100 the full control effect.

CC(C)CCCCOC(=O)c1ccccc1C(=O)OCCCCC(C)C
inactive: outcome [1] | outcome [2] | outcome [3] | Potency [4] | Potency [5] | activity change, positive = activation [6] -6.44% | outcome [7] | outcome [8] | outcome [9]

O=C(OCc1ccccc1)C(=O)OCc1ccccc1
inactive: outcome [1] | outcome [2] | outcome [3] | Potency [4] | Potency [5] | activity change, positive = activation [6] 0.466% | outcome [7] | Potency [10] | outcome [8] | outcome [9]

O=C1O[C@@H]2[C@@H](O)[C@H](O)O[C@@H]2[C@H]1O
inactive: outcome [1] | outcome [2] | outcome [3] | Potency [4] | Potency [5] | activity change, positive = activation [6] -1.02% | Potency [10] | outcome [8]

CN=C(NC#N)Nc1ccc(C2=NNC(=O)CC2C)cc1 (configuration not stated)
inactive: outcome [1] | outcome [2] | outcome [3] | Potency [4] | Potency [5] | activity change, positive = activation [6] 5.55% [at 42.5 µM] | outcome [7] | Potency [10] | outcome [8] | outcome [9]

CC1COc2ccccc2N1 (configuration not stated)
inactive: outcome [1] | outcome [2] | outcome [3] | Potency [4] | Potency [5] | activity change, positive = activation [6] 13.7% | outcome [7] | outcome [8] | outcome [9]

CCCCCCOC(=O)CC
inactive: outcome [1] | outcome [2] | outcome [3] | Potency [4] | Potency [5] | activity change, positive = activation [6] -0.0388% | outcome [7] | Potency [10] | outcome [8] | outcome [9]

C=CCCCCCCCCCCCC
inactive: outcome [1] | outcome [2] | outcome [3] | Potency [4] | outcome [7] | Potency [10] | outcome [8]

CC(CC=O)CCCC(C)(C)O (configuration not stated)
inactive: outcome [1] | outcome [2] | outcome [3] | Potency [4] | Potency [5] | outcome [7] | Potency [10] | outcome [8] | outcome [9]

CC(C)OC(=O)CCCCC(=O)OC(C)C
inactive: outcome [1] | outcome [2] | outcome [3] | Potency [4] | outcome [7] | Potency [10] | outcome [8]

Nc1cccc(O)c1
inactive: outcome [1] | outcome [2] | outcome [3] | Potency [4] | outcome [7] | Potency [10] | outcome [8] | outcome [9]

CC(C)(C)c1nnc(NS(=O)(=O)c2ccc(N)cc2)s1
inactive: outcome [1] | outcome [2] | outcome [3] | Potency [4] | outcome [7] | Potency [10] | outcome [8] | outcome [9]

O=C(OCC(O)CO)c1ccccc1Nc1ccnc2c(C(F)(F)F)cccc12 (configuration not stated)
inactive: outcome [1] | outcome [2] | outcome [3] | Potency [4] | outcome [7] | outcome [8] | outcome [9]
active: Potency [10] 4.25 µM

CC(C)(C)OC(=O)c1ccc(O)cc1
inactive: outcome [1] | outcome [2] | outcome [3] | Potency [4] | Potency [5] | Potency [10] | outcome [8] | outcome [9]

CN(C)c1ccc(C=O)cc1
inactive: outcome [1] | outcome [2] | outcome [3] | Potency [4] | Potency [5] | activity change, positive = activation [6] 0.183% | Potency [10] | outcome [8] | outcome [9]

C=COCCOCCOCCOC=C
inactive: outcome [1] | outcome [2] | outcome [3] | Potency [4] | outcome [7] | Potency [10] | outcome [8]

CCOc1cc([N+](=O)[O-])c(OCC)cc1N1CCOCC1
active: Potency [10] 15.5 µM
inactive: outcome [1] | outcome [2] | outcome [3] | Potency [4] | outcome [7] | outcome [8] | outcome [9]

COc1cc2c(cc1OC)[C@@H]1CC(=O)[C@@H](CC(C)C)CN1CC2
inactive: outcome [1] | outcome [2] | outcome [3] | Potency [4] | outcome [7] | Potency [10] | outcome [8]

O=C1CC(c2ccc(Cl)cc2)CC(=O)N1
inactive: outcome [1] | outcome [2] | outcome [3] | Potency [4] | outcome [7] | Potency [10] | outcome [8]

CCOC(=O)/C=C/c1ccccc1
inactive: outcome [1] | outcome [2] | outcome [3] | Potency [4] | outcome [7] | Potency [10] | outcome [8] | outcome [9]

CC(C)=O
inactive: outcome [1] | outcome [2] | outcome [3] | Potency [4] | outcome [7] | Potency [10] | outcome [8] | outcome [9]

CN(CCOc1ccc(NS(C)(=O)=O)cc1)CCc1ccc(NS(C)(=O)=O)cc1
inactive: outcome [1] | outcome [2] | outcome [3] | Potency [4] | outcome [7] | Potency [10] | outcome [8] | outcome [9]

CCOCCOC(=O)/C=C/c1ccc(OC)cc1
inactive: outcome [1] | outcome [2] | outcome [3] | Potency [4] | outcome [7] | Potency [10] | outcome [8]

CC(C)C(=O)OCc1cccc(OC(=O)[C@@H]2N3C(=O)[C@@H](NC(=O)Cc4ccccc4)[C@H]3SC2(C)C)c1
inactive: outcome [1] | outcome [2] | outcome [3] | Potency [4] | outcome [7] | Potency [10] | outcome [8] | outcome [9]

O=C1c2cccc3c2[C@H](CCC3)CN1[C@@H]1CN2CCC1CC2
inactive: outcome [1] | outcome [2] | outcome [3] | Potency [4] | Potency [5] | outcome [8] | outcome [9]
active: activity change, positive = activation [6] 20.8% [at 42.5 µM]

CN(C)C(=O)CNC(=O)Cc1ccccc1
inactive: outcome [1] | outcome [2] | outcome [3] | Potency [4] | outcome [7] | Potency [10] | outcome [8] | outcome [9]

CCCCCCCCCCl
inactive: outcome [1] | outcome [2] | outcome [3] | Potency [4] | Potency [5] | activity change, positive = activation [6] 2.84% | outcome [8] | outcome [9]
